Measurements as given in PubChem BioAssay AID1159580 (chemical genetic matrix, 2015).
Among all 5,500 compounds or so, about 2,000 (36%) were called active. Inconclusive results (about 18%) are left out. Cut-off read from the data, not from the text of the source: active = normalized growth mostly below about 0.91 (no sharp cut-off); inconclusive = no clear call, values can overlap the other calls; inactive = mostly above about 0.92. The list shows a part of the results.

Assay: chemical genetic growth profiling, strain panel (AID 1159580);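 note: tested at 20 µM; growth read once vehicle control cultures reached saturation at 30 °C; 1 = growth at the plate median or of vehicle wells; lower values mean less growth of the strain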
Conditions: S. cerevisiae deletion strains, growth OD

Measured: normalized growth

C=C(C)C1CC=C(C(=O)O)CC1 (centres undefined)
inactive: locus YAL013W, strain DEP1, stronger effect = lower value 1.01 | locus YAL040C, strain CLN3, stronger effect = lower value 0.991 | locus YCL061C, strain MRC1 (second series), stronger effect = lower value 1.01 | locus YDR150W, strain NUM1, stronger effect = lower value 0.986 | locus YDR363W, strain ESC2, stronger effect = lower value 0.961 | locus YER002W, strain NOP16, stronger effect = lower value 1.02 | locus YGR229C, strain SMI1, stronger effect = lower value 0.978 | locus YMR263W, strain SAP30, stronger effect = lower value 0.997 | locus YMR307W, strain GAS1, stronger effect = lower value 0.996 | locus YNL175C, strain NOP13, stronger effect = lower value 1.01 | locus YNL197C, strain WHI3, stronger effect = lower value 1 | locus YNL224C, strain SQS1, stronger effect = lower value 1.01 | locus YOR083W, strain WHI5 (second series), stronger effect = lower value 0.961 | locus YPL241C, strain CIN2, stronger effect = lower value 1
